We go through five molecules from PubChem BioAssay.

For assay [1], the system named is Plasmodium falciparum Sir2 (PF13_0152, Sir2A). In words: pfSir2 binders on small-molecule microarrays, primary screen, biochemical, small-molecule microarray, 635 nm fluorescence (AID 1098).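 Further: score merges spot fluorescence intensity with its signal-to-noise ratio.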 The note with it: small-molecule microarray binding, fluorescence 635 nm; higher = more signal.
Assay [2] is described as follows: small-molecule microarray binders of probe aDKK1, primary screen, biochemical, biotinylated probe, 635/667 nm fluorescence (AID 1099).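 Further: score merges 667nm spot fluorescence with signal to noise across triplicate slides.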 The note with it: higher = more signal.
A short description of assay [3]: small-molecule microarray binders of probe aCHRDL2, primary screen, biochemical, biotinylated probe, 635/667 nm fluorescence (AID 1100). The following applies: higher = more signal.
Assay [4] can be described thus: splicing luciferase reporter signal modulators, primary screen, spliceosome inhibition project, cell-based, HEK293, splice +/- reporter (AID 1101).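 Further: HEK293 cells carrying a splicing-competent luciferase reporter gene; test concentration not given here.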 The note with it: luminescence, 24 h, higher = more signal, called active from +8 up or from −8 down.
Assay [5] has as its target Fibroblast growth factor 10 (Homo sapiens) (UniProt O15520). In words: FGF10 binders on small-molecule microarrays, primary screen, biochemical, small-molecule microarray, 635 nm fluorescence (AID 1102). The following applies: FGF10 binding, fluorescence 635 nm, higher = more signal.
The test system of assay [6] is glycogen synthase kinase-3 (GSK3A per assay name; protocol says GSK3B). The assay can be described thus: GSK3 binders on small-molecule microarrays, primary screen, biochemical, small-molecule microarray, 635 nm fluorescence, GSK3A (AID 1103). Further: the record names both GSK3A and GSK3B. The following applies: small-molecule microarray binding, fluorescence 635 nm; higher = more signal.
Assay [7] deals with Epidermal growth factor receptor (Homo sapiens) (UniProt P00533). The assay can be described thus: EGFR binders on small-molecule microarrays, primary screen, biochemical, small-molecule microarray, 635 nm fluorescence (AID 1104).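 Further: score merges 667 nm emission intensity with spot signal to noise over triplicate slides.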 The following applies: EGFR binding, higher = more signal.
Assay [8] addresses Follistatin-related protein 3 (Homo sapiens) (UniProt O95633). The assay can be described thus: FSTL3 binders on small-molecule microarrays, primary screen, biochemical, small-molecule microarray, 635 nm fluorescence (AID 1105).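 Further: score merges emission near 667 nm and signal to noise per printed spot across three slides.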 The following applies: FSTL3 binding, higher = more signal.
For assay [9], the target named is Dickkopf-related protein 1 (Homo sapiens) (UniProt O94907). In words: DKK1 binders on small-molecule microarrays, primary screen, biochemical, small-molecule microarray, 635 nm fluorescence scan (AID 1106).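 Further: score merges emission near 667 nm with signal to noise over three replicate slides.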 The following applies: DKK1 binding, higher = more signal.
For assay [10], the system named is Inhibin beta A chain (activin A). The assay can be described thus: INHBA (activin A) binders on microarrays, primary screen, biochemical, small-molecule microarray, 635 nm fluorescence scan (AID 1107).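 Further: mouse activin A protein probed at 4.33 µg/mL on printed slides; score merges bound-protein fluorescence near 667 nm with spot signal-to-noise.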 The note with it: small-molecule microarray binding, higher = more signal.
In assay [11] the test system is Human papillomavirus type 1a protein E7 (residues 44-93). The assay can be described thus: HPV1a E7 fragment binders on microarrays, primary screen, biochemical, small-molecule microarray, residues 44-93, 635 nm fluorescence (AID 1108).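 Further: E7 fragment applied at 1 µg/mL in TBST for 1 h at 4 C; score combines spot fluorescence with its signal to noise ratio.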 The following applies: small-molecule microarray binding, fluorescence 635 nm; higher = more signal.
Assay [12] is described as follows: modulators of HCV replicon luciferase signal, primary screen, HCV replication inhibitor project, Huh7 cells, luciferase reporter (AID 1109).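 Further: huh7 hepatoma cells harbouring a luciferase neomycin HCV replicon reporter; luciferase luminescence as measure of HCV replicon replication; test concentration not given here.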 The following applies: 48 h, higher = more signal.
Assay [13] addresses Left-right determination factor 2 (Homo sapiens) (UniProt O00292). In words: LEFTY2 binders on small-molecule microarrays, primary screen, biochemical, small-molecule microarray, 635 nm fluorescence scan (AID 1110). The note with it: LEFTY2 binding, higher = more signal.
The target of assay [14] is Calmodulin-1 (Homo sapiens) (UniProt P0DP23). The assay can be described thus: CALM1 binders on microarrays, EGTA buffer, profiling panel, biochemical, small-molecule microarray, Cy5-labelled CALM1 (AID 1111).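 Further: labelled calmodulin applied in Tris saline Tween buffer holding calcium plus EGTA and DTT.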 The following applies: Cy5-CALM1 binding fluorescence, higher = more signal.
Assay [15] has the same target. In words: calcium-bound CALM1 binders on microarrays, profiling panel, artefact control for SMM control-protein annotation, biochemical, small-molecule microarray, Cy5-labelled CALM1, plus calcium (AID 1112).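 Further: score merges spot fluorescence with signal to noise from triplicate slides.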 The note with it: Cy5-CALM1 binding fluorescence, higher = more signal.
A short description of assay [16]: small-molecule microarray binders of probe aWnt5a, primary screen, biochemical, biotinylated probe, 635/667 nm fluorescence (AID 1113).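 Further: score merges 667 nm fluorescence intensity with signal-to-noise per printed feature.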 The following applies: higher = more signal.
Assay [17] in a line: small-molecule microarray binders of probe aShh, primary screen, biochemical, biotinylated probe, 635/667 nm fluorescence (AID 1114).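 Further: probe is biotin-labelled aShh protein from a stem cell growth factor screen; measures binding of labelled protein to compounds printed on the slide; score merges feature fluorescence at 667 nm with signal-to-noise.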 The following applies: higher = more signal.
Assay [18] is described as follows: small-molecule microarray binders of probe aNog, primary screen, biochemical, biotinylated probe, 635/667 nm fluorescence (AID 1115).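 Further: probe is biotinylated aNog protein used at 0.15 µg/mL for 1 h at 4 C; z-score combines 667 nm fluorescence of each spot with its signal to noise.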 The following applies: higher = more signal.
Assay [19] concerns the target Torsin-1A-interacting protein 1 (Homo sapiens) (UniProt Q5JTV8). The assay can be described thus: LAP1 binders from COS7 cell lysate, primary screen, small-molecule microarray, 635/667 nm fluorescence (AID 1116). The following applies: COS7-hLAP1 lysate binding, 635 nm fluorescence, higher = more signal.
The target in assay [20] is Alpha-bungarotoxin (Bungarus multicinctus) (UniProt P60615). In words: alpha-bungarotoxin binders on microarray, profiling panel, artefact control for SMM control protein annotation, biochemical, small-molecule microarray, Alexa647 label, 635/667 nm fluorescence (AID 1117). The note with it: alpha-BTX-A647 binding fluorescence, higher = more signal.

Active and inactive are the calls of the source.

Chain of Alpha-bungarotoxin (Bungarus multicinctus) (P60615 whole entry, looked up): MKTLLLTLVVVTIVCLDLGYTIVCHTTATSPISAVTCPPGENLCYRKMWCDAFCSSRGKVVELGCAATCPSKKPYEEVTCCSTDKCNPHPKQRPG
Chain of Torsin-1A-interacting protein 1 (Homo sapiens) (Q5JTV8 whole entry, looked up): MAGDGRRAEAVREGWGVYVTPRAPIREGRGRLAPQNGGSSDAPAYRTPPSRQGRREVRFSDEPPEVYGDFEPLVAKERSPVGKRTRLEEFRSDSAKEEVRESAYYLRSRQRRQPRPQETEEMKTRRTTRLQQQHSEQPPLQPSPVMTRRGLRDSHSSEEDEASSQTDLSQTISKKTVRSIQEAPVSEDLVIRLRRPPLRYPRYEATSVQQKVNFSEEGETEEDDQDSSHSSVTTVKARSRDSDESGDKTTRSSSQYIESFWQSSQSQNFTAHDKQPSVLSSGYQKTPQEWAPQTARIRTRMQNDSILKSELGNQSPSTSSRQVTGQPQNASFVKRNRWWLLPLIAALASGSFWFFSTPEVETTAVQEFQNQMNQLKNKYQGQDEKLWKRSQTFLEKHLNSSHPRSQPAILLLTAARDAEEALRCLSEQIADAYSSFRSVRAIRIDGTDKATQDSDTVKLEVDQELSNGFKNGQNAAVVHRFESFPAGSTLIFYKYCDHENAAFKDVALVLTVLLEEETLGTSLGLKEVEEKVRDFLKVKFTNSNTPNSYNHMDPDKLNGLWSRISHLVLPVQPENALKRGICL
Chain of Dickkopf-related protein 1 (Homo sapiens) (O94907 whole entry, looked up): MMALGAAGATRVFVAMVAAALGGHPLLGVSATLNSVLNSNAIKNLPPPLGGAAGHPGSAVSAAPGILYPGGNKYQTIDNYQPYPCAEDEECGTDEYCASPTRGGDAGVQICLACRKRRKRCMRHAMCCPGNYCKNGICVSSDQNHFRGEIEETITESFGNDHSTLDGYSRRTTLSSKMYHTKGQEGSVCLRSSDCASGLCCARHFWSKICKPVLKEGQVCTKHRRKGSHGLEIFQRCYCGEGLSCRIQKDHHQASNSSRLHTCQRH
Chain of Epidermal growth factor receptor (Homo sapiens) (P00533 whole entry, looked up): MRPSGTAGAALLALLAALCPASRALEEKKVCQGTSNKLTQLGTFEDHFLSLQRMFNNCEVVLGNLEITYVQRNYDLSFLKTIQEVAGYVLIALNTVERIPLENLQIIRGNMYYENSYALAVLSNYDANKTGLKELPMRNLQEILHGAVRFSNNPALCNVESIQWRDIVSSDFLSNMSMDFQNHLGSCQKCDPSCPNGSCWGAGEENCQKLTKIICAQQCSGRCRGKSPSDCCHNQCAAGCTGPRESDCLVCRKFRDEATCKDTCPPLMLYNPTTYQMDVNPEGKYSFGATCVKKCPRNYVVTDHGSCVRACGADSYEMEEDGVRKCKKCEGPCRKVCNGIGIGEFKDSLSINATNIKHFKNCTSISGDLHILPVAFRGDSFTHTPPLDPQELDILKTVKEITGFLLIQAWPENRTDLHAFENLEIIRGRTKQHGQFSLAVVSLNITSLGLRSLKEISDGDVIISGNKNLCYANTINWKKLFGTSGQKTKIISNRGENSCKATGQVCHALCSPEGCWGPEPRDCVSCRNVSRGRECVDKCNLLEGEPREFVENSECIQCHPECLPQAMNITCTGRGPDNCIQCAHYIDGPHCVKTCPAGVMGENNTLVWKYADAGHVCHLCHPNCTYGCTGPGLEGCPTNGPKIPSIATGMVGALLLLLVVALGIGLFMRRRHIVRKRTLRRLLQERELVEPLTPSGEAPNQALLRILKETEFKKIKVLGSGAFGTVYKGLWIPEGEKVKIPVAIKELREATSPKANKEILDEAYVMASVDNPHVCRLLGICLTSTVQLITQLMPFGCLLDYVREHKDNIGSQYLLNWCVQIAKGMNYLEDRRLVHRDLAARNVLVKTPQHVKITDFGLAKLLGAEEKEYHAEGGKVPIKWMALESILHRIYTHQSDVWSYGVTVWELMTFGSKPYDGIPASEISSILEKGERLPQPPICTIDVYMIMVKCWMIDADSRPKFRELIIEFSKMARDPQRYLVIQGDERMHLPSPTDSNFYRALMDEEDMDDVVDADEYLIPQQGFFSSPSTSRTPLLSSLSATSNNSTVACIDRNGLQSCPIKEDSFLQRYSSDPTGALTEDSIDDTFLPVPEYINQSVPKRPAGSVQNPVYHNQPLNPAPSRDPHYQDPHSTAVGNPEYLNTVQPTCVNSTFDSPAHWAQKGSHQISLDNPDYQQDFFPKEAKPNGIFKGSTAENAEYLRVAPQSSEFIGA
Chain of Left-right determination factor 2 (Homo sapiens) (O00292 whole entry, looked up): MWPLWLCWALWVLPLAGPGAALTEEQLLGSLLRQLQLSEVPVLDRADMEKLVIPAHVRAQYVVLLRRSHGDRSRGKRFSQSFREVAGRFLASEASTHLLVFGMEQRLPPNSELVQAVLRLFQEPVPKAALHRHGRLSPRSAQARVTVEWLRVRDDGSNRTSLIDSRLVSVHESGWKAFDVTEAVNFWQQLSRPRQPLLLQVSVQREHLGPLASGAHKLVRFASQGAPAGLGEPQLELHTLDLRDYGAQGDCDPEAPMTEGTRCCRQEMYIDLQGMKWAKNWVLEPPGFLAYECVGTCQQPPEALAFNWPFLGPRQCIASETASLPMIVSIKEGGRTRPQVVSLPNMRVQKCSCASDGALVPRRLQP
Chain of Fibroblast growth factor 10 (Homo sapiens) (O15520 whole entry, looked up): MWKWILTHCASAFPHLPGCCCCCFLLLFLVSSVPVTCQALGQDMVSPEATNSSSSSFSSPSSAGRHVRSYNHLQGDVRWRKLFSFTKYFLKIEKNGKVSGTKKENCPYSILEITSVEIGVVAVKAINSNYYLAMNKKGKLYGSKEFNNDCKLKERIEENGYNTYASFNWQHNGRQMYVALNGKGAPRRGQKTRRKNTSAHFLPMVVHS
Chain of Follistatin-related protein 3 (Homo sapiens) (O95633 whole entry, looked up): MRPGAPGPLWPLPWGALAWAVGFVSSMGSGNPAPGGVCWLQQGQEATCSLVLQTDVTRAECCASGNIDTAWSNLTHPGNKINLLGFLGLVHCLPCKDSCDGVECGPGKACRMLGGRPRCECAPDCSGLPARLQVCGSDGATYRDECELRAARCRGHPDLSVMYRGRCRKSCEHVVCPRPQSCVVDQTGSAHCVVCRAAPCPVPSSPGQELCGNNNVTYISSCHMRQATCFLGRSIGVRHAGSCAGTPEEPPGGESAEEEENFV

As for `O=C1NC(=O)C2C1C=CC(C(O)c1ccc(F)cc1)N2Nc1ccc(Cl)cc1Cl` (stereo not given), the composite z-score was -0.315 in assay [1]; 0.96 in [2]; 1.12 in [3]; 0.327 in assay [5]; -0.923 in [6]; -0.416 in assay [7]. Further, the composite z-score is -0.194 in [8]; -0.459 in assay [9]; 0.924 in assay [10]; 0.379 in [11]; -0.752 in assay [13]; 0.805 in assay [14]. Also, the composite z-score in assay [15] is 1; in assay [16] it was -0.0403; in [17], 0.867; in [18], 0.993; in [19], 0.68; in assay [20] it was 0.712. In addition, the z-score was 1.65 (inactive) in assay [4] and -0.659 in assay [12].
`CC(C)(C)OC(=O)N1[C@@H](C=C(Br)Br)COC1(C)C`: the composite z-score in assay [1] was 0.395; in assay [2], -0.16; in assay [3], -0.282; in assay [5], 0.382; in assay [6], 0.901; in [7], 0.614. Moreover, the composite z-score in [8] was 0.164; in assay [9] it was 0.393; in assay [10] it was 0.29; in assay [11], 0.943; in assay [13] it was 0.514; in [14], -0.177. Moreover, the composite z-score was -0.41 in assay [15]; -0.0944 in [16]; -0.167 in [17]; 0.0051 in [18]; 1.29 in assay [19]; 0.398 in [20]. For the same molecule, the figures for the z-score in assay [4] and in assay [12] were 0.104 (inactive) and -0.213, respectively.
Turning to `NCCCCCCNC(=O)[C@@H]1C[C@@H]2C(=O)NCC(=O)N2[C@@H]1c1cccc(OCCO)c1`, the composite z-score in assay [1] turned out to be 1.6; in assay [2], 0.45; in assay [3] it was 0.0888; in assay [5], 1.37; in [6] it was 1.3; in [7], 0.702. Moreover, the composite z-score in assay [8] is 0.98; in [9], 1.32; in assay [10], 1.12; in assay [11], 1.3; in assay [13], 1.09; in assay [14], -0.115. Moreover, the composite z-score in [15] was 0.293; in [16] it was 0.14; in [17], 0.0639; in assay [18] it was -0.077; in assay [19] it was 0.95; in assay [20] it was 0.872. The values for the z-score in [4] and in assay [12] were -0.734 (inactive) and -0.453, respectively.
On to `C[N+](C)(C)CCCC[C@@H]1NC(=O)[C@H]2C[C@@H](C(=O)O)[C@@H](c3ccc(O)cc3)N2C1=O`, for which the composite z-score in [1] was 0.327; in assay [2], -0.0349; in assay [3] it was 0.149; in assay [5] it was 0.158; in assay [6] it was 0.984; in [7], -0.102. The composite z-score in assay [8] was 0.0506; in [9], 0.971; in assay [10] it was 0.832; in assay [11] it was 0.315; in assay [13], 0.436; in assay [14] it was -0.171. Besides, the composite z-score in [15] is 0.11; in assay [16] it was -0.147; in [17], -0.375; in assay [18] it was -0.14; in assay [19], 1.74; in assay [20], 0.343. Besides, the results for the z-score in [4] and in [12] were -0.303 (inactive) and 3.08, respectively.
With `Cc1ccc(S[C@]2(C(=O)NCc3ccccc3)CC(=O)N(Cc3ccccc3Cl)[C@@H]2c2ccc(CO)cc2)cc1`, the composite z-score was 1.07 in assay [1]; 0.169 in assay [2]; 0.603 in assay [3]; -0.35 in [5]; 0.165 in [6]; -1.31 in assay [7]. Also, the composite z-score was -0.648 in assay [8]; -0.743 in assay [9]; 0.0073 in assay [10]; -0.0153 in assay [11]; -1.76 in assay [13]; -0.272 in [14]. In addition, the composite z-score is 0.273 in [15]; -0.19 in assay [16]; 0.0858 in [17]; 0.308 in assay [18]; -0.0706 in assay [19]; -0.619 in [20]. For the same molecule, the z-score was -0.419 (inactive) in [4] and -2.79 in [12].
